Bioassay records: PubChem BioAssay, The Scripps Research Institute Molecular Screening Center
Compounds with a hit are over-represented: about 4.1% of the library has one in this group of screens.
ssDAF12 agonist = S. stercoralis DAF-12 nuclear receptor activators, primary screen, cell-based, luminescence, HEK293, GRIP1 co-expression, lit1-tk-luc | Nuclear hormone receptor DAF-12 (Strongyloides stercoralis) | HEK293 ssDAF-12/GRIP1 lit1-tk-luc reporter; % of 3 µM dafachronic acid response | activation, % at 6.8 µM | 370,000 tested, 1% active | AID 652126, 2013;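 active means activation above the mean over all tested compounds plus 3 SD, cut at about 0.9% in these data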;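 further: 0% = DMSO-only wells and 100% = 3 µM delta7-dafachronic acid wells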
DAX1 inh-1 = DAX1 (NR0B1) inhibitors, primary screen, cell-based, HEK293, Gal4-DAX1, luciferase luminescence | 340,000 tested, 0.99% active | inhibition, % at 6.75 µM | Nuclear receptor subfamily 0 group B member 1 (Homo sapiens), P51843 | HEK293 Gal4-DAX1 luciferase reporter;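 active means inhibition above the mean over all tested compounds plus 3 SD, cut at about 4.2% in these data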;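 further: 0% = DAX1-transfected cells with DMSO and 100% = empty-vector control cells with DMSO; inhibition shows as a rise in luminescence from relieved DAX1 repression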
DAX1 inh-2 = DAX1 (NR0B1) inhibitors on StAR promoter, primary screen, cell-based, luminescence, SF-1 (NR5A1), full-length DAX-1. HEK293T StAR-luciferase reporter, SF-1/DAX-1 repression relief. inhibition, % at 6.8 µM. 370,000 tested, 1.1% active. AID 652010, 2013;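 active means inhibition above the mean over all tested compounds plus 3 SD, cut at about 3.6% in these data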;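 further: 0% = DAX-1 cells with DMSO and 100% = cells lacking DAX-1 with DMSO; higher inhibition means more luminescence from relief of DAX-1 repression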
hgDAF-12 ag = H. glycines DAF-12 receptor agonists, primary screen, cell-based, luminescence, HEK293, GAL4 fusion, UAS-luciferase; Nuclear hormone receptor DAF-12 (Heterodera glycines), GAL4 fusion; HEK293 GAL4-hgDAF12 UAS-luciferase reporter, agonist luminescence; normalized to butyrate control; activation, % at 6.8 µM; 370,000 tested, 1.8% active; AID 687014, 2013;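 active means activation above a cutoff set at the mean of all screened compounds plus 3 SD, cut at about 10% in these data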;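 further: 0% = DMSO wells and 100% = sodium butyrate wells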
hcDAF-12 act = H. contortus DAF-12 nuclear receptor activators, primary screen, cell-based, luminescence, HEK293, lit1-tk-luc reporter | 370,000 tested, 1.4% active | activation, % at 6.8 µM | HEK293 hcDAF-12 lit1-tk-luc reporter; 0% DMSO, 100% Δ7-dafachronic acid;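 active means activation above the mean of all tested compounds plus 3 SD, cut at about 5.5% in these data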;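 further: 100% = response to 3 µM Δ7-dafachronic acid high control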
DAX1 conf = DAX1 (NR0B1) inhibitors relieving SF-1 repression, confirmation, cell-based, luminescence, HEK293T, full-length DAX-1, SF-1 activated StAR promoter; shares compounds with DAX1 inh-2; 2,400 tested, 87% active; inhibition, % at 6.8 µM; HEK293T StAR-promoter luciferase reporter, SF-1/DAX-1 repression;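 active means inhibition above the average of every tested compound plus 3 SD, cut at about 3.8% in these data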;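 further: 0% = DAX-1 cells with DMSO and 100% = no DAX-1 control cells with DMSO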
Target sequence (P51843 whole entry, looked up): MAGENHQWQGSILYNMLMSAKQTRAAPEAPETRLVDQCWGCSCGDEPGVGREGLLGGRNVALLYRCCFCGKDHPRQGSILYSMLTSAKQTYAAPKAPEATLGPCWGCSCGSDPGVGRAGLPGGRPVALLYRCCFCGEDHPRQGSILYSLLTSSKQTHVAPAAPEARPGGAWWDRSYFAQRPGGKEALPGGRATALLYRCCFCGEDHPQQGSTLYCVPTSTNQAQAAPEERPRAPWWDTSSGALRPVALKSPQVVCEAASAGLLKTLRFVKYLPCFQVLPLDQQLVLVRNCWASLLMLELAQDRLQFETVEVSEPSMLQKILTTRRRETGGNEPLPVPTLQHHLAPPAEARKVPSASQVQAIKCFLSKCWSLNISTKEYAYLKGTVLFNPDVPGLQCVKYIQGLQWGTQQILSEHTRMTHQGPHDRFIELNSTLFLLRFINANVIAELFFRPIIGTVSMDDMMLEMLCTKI
SF1 mutant ctr = StAR reporter signal changes without DAX1, counter-screen for DAX1 inhibitor project, cell-based, luminescence, AF-2 mutant SF-1, transactivation; shares compounds with DAX1 inh-2; inhibition, % at 6.8 µM; HEK293 StAR-luciferase, SF-1 AF2 mutant; 2,400 tested, 78% active;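 active means inhibition above the mean of all tested compounds plus 3 SD, cut at about 3% in these data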;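 further: 0% = DAX-1 transfected cells with DMSO and 100% = cells without DAX-1 with DMSO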
Numbers without * were called inactive; . = no result given.

SMILES	ssDAF12 agonist	DAX1 inh-1	DAX1 inh-2	hgDAF-12 ag	hcDAF-12 act	DAX1 conf	SF1 mutant ctr
CN(CC(=O)Nc1ccc(F)c(F)c1F)C(=O)CCN1C(=O)C2CC=CCC2C1=O (stereo not drawn)	-1	1	0	-4	0	.	.
CCOC(=O)c1c(C)[nH]c(C(=O)NNC(=O)c2ccccc2F)c1C	-1	2	5.1*	10	2	8.3*	6.5*
Cc1noc(C)c1S(=O)(=O)N(C)C[C@H]1Oc2c(NC(=O)C3CCCCC3)cccc2C(=O)N([C@H](C)CO)C[C@@H]1C	-1	0	2	-1	-1	.	.
CC(=Nc1ccccc1)C1=C(O)C(Cc2ccccc2)NC1=O (stereo not drawn)	1	2	8.2*	4	4	31*	-5
CCN(c1ccc(OCC(=O)OCC(=O)c2c(N)n(C)c(=O)n(C)c2=O)cc1)S(=O)(=O)c1ccccc1	-1	0	5.2*	-1	-1	2	2
CC(C)N1CCc2c(sc(NC(=O)C(F)(F)F)c2-c2nc3ccccc3s2)C1	0	.	.	9	-1	.	.
Cc1ccnc(NC(=O)c2ccc3c(c2)NC(=O)C(C)S3)c1 (stereo not drawn)	0	-2	11*	6	4	9.2*	3.9*
CN(C)c1ccc(C=Nc2ccccc2C(N)=O)cc1	1.9*	-3	5.8*	10	10*	19*	9.1*
O=C(/C=C/c1ccco1)Nc1ccccc1C(=O)O	0	.	4.6*	13*	4	9.3*	5.7*
CCCCC[C@H](O)/C=C/C1C(=O)C=C[C@H]1C/C=C\CCCC(=O)OC (stereo partly drawn)	-2	-1	-1	-2	-1	.	.
Cc1ccc(OCc2cc(C(=O)N3CCN(c4ccccc4)CC3)no2)cc1C	0	4	5.8*	13*	4	11*	6.5*
O=C(COC(=O)Cc1cccs1)NCC(=O)Nc1ccc(F)cc1	0	0	2	3	0	.	.
O=S(=O)(Nc1cccc(-c2ccc(N3CCCCCC3)nn2)c1)c1cccc(F)c1	0	1	4.6*	5	1	6.9*	4.4*
Nc1cccc2cc(S(=O)(=O)O)ccc12	0	-1	3	-2	0	.	.
O=C(CSc1ccccn1)Nc1ccc2c(c1)CCC2	0	3	5.0*	6	0	7.2*	5.5*
COC(=O)c1cccc(NC(=O)c2cccc(-n3cnnn3)c2)c1	-2	-1	-2	0	0	.	.
CC1CCC2(CC1)CCC2NCc1ccc(Cl)cc1 (stereo not drawn)	-2	.	.	-2	1	.	.
CCC(C)NC(=O)c1ccc2c(SCC(=O)O)c3c(nc2c1)CCCC3 (stereo not drawn)	-1	0	0	3	-2	.	.
O=C(CSc1nnc(-c2ccccn2)o1)Nc1ccccc1F	0	1	14*	12*	5	15*	6.3*
CC1=NN(C(=O)c2ccc(Cn3ccc([N+](=O)[O-])n3)cc2)C(O)(C(F)(F)F)C1 (stereo not drawn)	-1	0	-1	0	-2	.	.
Cc1ccc(NC(=O)c2ccc(N3C(=O)C4CC=C(Cl)CC4C3=O)cc2)cc1 (stereo not drawn)	-1	-1	2	2	-1	.	.
COc1cc(SC)ccc1C(=O)NNC(=O)c1cc(C)oc1C	0	-1	12*	13*	4	6.9*	5.0*
CN(N=O)c1ccc(C=C2C=Cc3ccccc32)cc1	1.0*	5.0*	6.3*	11*	7.4*	12*	6.8*
Cc1cccc(NS(=O)(=O)c2cccc(C(=O)NCC3(N4CCCCC4)CCCCC3)c2)c1	-1	1	5.0*	1	2	3	1
